# From PubChem BioAssay AID1508607 (The Scripps Research Institute Molecular Screening Center, 2020)
# Out of some 2,300 compounds screened, about 20 (0.9%) were called active. For the sample, actives were picked, then their nearest neighbours and some compounds at random. Unmarked numbers belong to inactive results.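 The calls were made as follows: active = mean percent activation across replicates above the counterscreen hit cutoff of 9.17%; inactive = the rest.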
# Molecular target: Glucose-dependent insulinotropic receptor (Homo sapiens) (UniProt Q8TDV5)
# Sequence (Q8TDV5 whole entry, looked up): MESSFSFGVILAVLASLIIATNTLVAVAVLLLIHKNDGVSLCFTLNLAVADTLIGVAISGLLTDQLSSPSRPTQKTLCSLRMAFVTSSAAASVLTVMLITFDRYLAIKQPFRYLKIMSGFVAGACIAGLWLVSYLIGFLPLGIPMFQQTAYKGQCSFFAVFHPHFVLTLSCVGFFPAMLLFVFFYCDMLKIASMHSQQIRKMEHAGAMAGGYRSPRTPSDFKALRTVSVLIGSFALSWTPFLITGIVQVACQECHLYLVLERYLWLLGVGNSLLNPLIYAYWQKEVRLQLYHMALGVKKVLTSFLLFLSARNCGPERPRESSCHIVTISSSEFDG
# Assay: GPR119 activators in beta-arrestin cells, confirmation, counter-screen for GPR151 activator project, cell-based, PathHunter beta-arrestin, luminescence, set 2 (AID 1508607);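 also: 0% = median of sample wells and 100% = wells given EA reagent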
# Conditions: 90 min, at 11.2 µM, stronger effect = higher value
row,Structure (SMILES),activation
1,COc1ccc(CN2CCNCC2CCO)c(C)c1C (stereo not given),0.92%
2,CCN1C(=O)c2ccccc2Sc2ccc(C(=O)N3CCC4(CC3)OCCO4)cc21,0.67%
3,C[C@H]1CC[C@@H]2[C@@H](C)[C@H]3[C@H](CC4[C@@H]5CC=C6CC(O[C@@H]7O[C@H](CO)C(O[C@@H]8O[C@@H](C)[C@H](O)[C@@H](O)[C@H]8O)[C@H](O)[C@H]7O[C@@H]7O[C@@H](C)[C@H](O)[C@@H](O)[C@H]7O)CC[C@]6(C)[C@H]5CC[C@@]43C)N2C1 (stereo not given in full),28.4% (active)
4,O=c1c2ccccc2nc(/C=C/c2ccccc2)n1-c1cccc(C(F)(F)F)c1,1.19%
5,CCc1ccc(NC(=O)CN2CC(c3ccccc3)CC2=O)cc1 (stereo not given),2.2%
6,C[C@@H]1O[C@@H](O[C@H]2C[C@@H](O)[C@]3(CO)[C@H]4[C@H](O)C[C@]5(C)[C@@H](C6=CC(=O)OC6)CC[C@]5(O)[C@@H]4CC[C@]3(O)C2)[C@H](O)[C@H](O)[C@H]1O,18.4% (active)
7,COCCN1C(=S)NC2c3cccc(OC)c3OC1(C)C2C(=O)OC (stereo not given),-2.57%
8,COc1ccc2[nH]c(C)c(CCNCc3ccc(OC(F)(F)F)cc3)c2c1,0.78%
9,O=C(NCc1ccc(Cl)cc1)C(Cl)(Cl)Cl,1.33%
10,Cc1cccc(C)c1-n1nnnc1C1(NCCc2c(C)[nH]c3ccccc23)CCCCC1,-3.88%
11,CCn1c(/C=C/C=C2\N(C)c3ccccc3C2(C)C)[n+](Cc2ccccc2)c2ccccc21,15.3% (active)
12,CC[n+]1c(/C=C/C=C2\N(C)c3ccccc3C2(C)C)n(-c2ccccc2)c2ccc(C)cc21,2.58%
13,O=C(NC(O)C(Cl)(Cl)Cl)c1ccccc1 (stereo not given),-0.61%
14,COc1cccc(C2N(c3ccccn3)C(=O)C3CCCN32)c1 (stereo not given),-1.97%
15,CC[n+]1c(/C=C/C=C2\N(C)c3ccccc3C2(C)C)n(-c2ccccc2)c2cc(Cl)ccc21,4.85%
